# A selection: hits, their analogues and other compounds. The true share with any hit is near 4.4%.
# HPGD inh: blocks human HPGD enzyme activity; P15428; purified HPGD, NADH fluorescence kinetic, PGE2 substrate; Potency, µM, hits mostly inhibitors; 4.3% of 150,000 active; active = well fitted inhibition curve with a large enough effect, not every such curve was filed as active; inconclusive = small, poorly fitted or top-dose-only effect, or another doubt; inactive = no such curve, though single readings can be large or run the other way
# Target sequence (P15428 whole entry, looked up): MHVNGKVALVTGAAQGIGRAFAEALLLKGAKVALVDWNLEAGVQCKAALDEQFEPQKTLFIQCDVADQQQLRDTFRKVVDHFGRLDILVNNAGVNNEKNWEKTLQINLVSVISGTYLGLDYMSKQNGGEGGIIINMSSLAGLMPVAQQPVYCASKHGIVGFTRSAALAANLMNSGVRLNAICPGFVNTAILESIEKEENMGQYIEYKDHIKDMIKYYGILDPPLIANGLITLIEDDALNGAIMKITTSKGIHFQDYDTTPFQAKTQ
#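 NADH formation kinetics: reaction with 30 uM PGE2 and 1 mM NAD+ (final), 20 nM enzyme, Tris-HCl pH 8 with Tween 20, after 15 min compound preincubation at room temperature. Fluorescence change, last versus first of five reads.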
# p53ts 32C kill: kills p53ts cells at the permissive temperature; H1299-p53A138V at 32C, ATP luminescence viability, 24 h; Potency, µM (titrated, usually from 46.1 µM), most hits filed as cytotoxic; 0.93% of 130,000 active; also: nearly all actives have a fitted effect of over 55% in size
#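 Viability by ATPlite luminescence after 24 h compound treatment (up to 46 uM) at the permissive 32C. Cells are H1299 carrying p53 A138V. Scale runs from DMSO basal to 100 uM tamoxifen as full kill; AC50 from Hill fits.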
# ALOX12 inhib: 12-hLO (ALOX12) enzyme inhibition; P18054; purified 12-hLO, xylenol orange hydroperoxide absorbance; Potency, µM (top dose mostly 57.1 µM), actives largely listed as inhibitors; 0.12% of 150,000 active; also: nearly all actives have a fitted effect of over 55% in size
#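 Purified human 12hLO (150 nM final) was preincubated with compounds for 15 min at room temperature in 25 mM Hepes pH 7.0, 0.01% Triton X-100, then reacted with 40 uM arachidonic acid for 30 min. Hydroperoxide was detected with ferrous iron/xylenol orange.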
# p53ts 39C tox: p53ts cell cytotoxicity, nonpermissive temperature. H1299-p53A138V viability at 39C, ATP luminescence, 24 h. 1.5% of 130,000 active. Potency, µM (top dose mostly 46.1 µM), actives largely listed as cytotoxic; also: nearly all actives have a fitted effect of over 55% in size
# Numbers stand for hits; n = inactive; u = inconclusive; x = not tested or not shown; [ ] = another dose, or the depositor's remark. Unless noted, calls follow the shape of the dose curve; as a rule, active = well fitted curve in the direction sought with a large enough effect; inconclusive = small, poorly fitted or top-dose-only effect, or another doubt; inactive = no such curve, though single readings can be large; an effect the other way counts as inactive or inconclusive.
SMILES,HPGD inh,p53ts 32C kill,ALOX12 inhib,p53ts 39C tox
CN1CCN(CCCNC(=O)c2cnn(-c3ccccc3)c2C2CCN(C(=O)OC(C)(C)C)CC2)CC1,x,n,x,n
Cc1ccc2c(c1)N(C(=O)N1CCC(C(=O)NCc3ccccc3F)CC1)CC(C)O2 (stereo unspecified),x,n,x,n
c1ccc(-n2nnnc2SCCCSc2nc3ccccc3s2)cc1,11.2µM,n,n,n
COc1ccc(Br)cc1CNC(=O)c1cnc2sc(N3CCCCCC3)nn2c1=O,x,n,x,n
O=C(C1CC(c2ccccc2O)=NO1)N1CCCCC1 (stereo unspecified),7.9µM,x,n,x
Cc1ccc(CNC(=O)c2sc3nc(-c4ccccc4)cn3c2C)cc1,x,n,x,n
C[C@H](NC(=O)/C(C#N)=C/c1ccc(O)c(O)c1)c1ccccc1,n,n,20µM,n
Fc1ccc(Nc2c(-c3ccccn3)nc3ccc(Cl)cn23)cc1,x,n,x,n
CCOC(=O)C[n+]1c(C)sc2ccc(OC)cc21,20µM,x,n,x
N=c1n(CCO)c2ccccc2n1CCOc1ccc(F)cc1,x,n,x,n
Nc1cc(Cl)ccc1Oc1ccc(Cl)cc1,22µM,x,n,x
CCCCCCCNS(=O)(=O)c1cccc2c(Cl)cccc12,n,n,n,u
Cc1ccc(C(=O)c2ccc(N3CCOCC3)c(F)c2)cc1,28.2µM,n,n,n
COCCCNC(=O)CC(C)c1ccccc1 (stereo unspecified),16µM,x,n,x
O=C(Nc1cccnc1)c1ccc(COc2cc(Cl)ccc2Cl)o1,u,x,n,x
N#CC(C#N)=C1C=CC=CN1/C(=C\c1ccco1)C(=O)c1ccccc1,22µM,x,n,x
CCN(CC)S(=O)(=O)c1cccc(-c2nnc(SCC(=O)NCCC3=CCCCC3)n2N)c1,n,n,n,n
CC(C)c1ccc(Nc2c(-c3ccccn3)nc3ccccn23)cc1,x,n,x,15.8µM
Cc1ccc(O)c(NC(=O)c2noc3c2CCCCC3)c1,x,13µM,x,u
COc1ccc(/C=C/C(=O)Nc2ccc3nc4c(c(Nc5ccc(OC)c(OC)c5)c3c2)CCCC4)cc1,x,11µM,x,10µM
CC1=C([N+](=O)[O-])C(c2cccc(Br)c2)C2=C(N1)c1ccccc1C2=O (stereo unspecified),16µM,x,n,x
COc1ccc(-c2nnc3sc(CN4C(=O)c5ccccc5C4=O)nn23)cc1,n,n,n,n
COc1ccc(OC)c2[nH]c(=O)c(CCNC(=O)c3cc4ccccc4o3)cc12,u,13µM,n,u
O=C(Nc1ccc(C(=O)N2CCOCC2)cc1)Nc1cccc(Cl)c1,28µM,n,n,n
COC(=O)N/N=C/c1ccc(-c2cc(Cl)cc(Cl)c2)o1,n,x,n,x
SMILES,HPGD inh,p53ts 32C kill,ALOX12 inhib,p53ts 39C tox
COc1ccccc1-c1cc(C(F)(F)F)nc(S(=O)(=O)CCCC(=O)Nc2ccccc2F)n1,x,u,x,3.2µM
O=C(CSc1nccn1Cc1ccc(F)cc1)Nc1nc2ccccc2s1,x,n,x,n
CC1=C(C(=O)Nc2ccc(C)c(C)c2)C2(CCCCCC2)OC1=O,x,n,x,x
CCN(CC)CCNC(=O)C(=O)NCC(c1cccnc1)N1CCN(c2ccc(F)cc2)CC1 (stereo unspecified),x,n,x,n
CCc1ccc(NC(=O)c2cc(C(C)=O)n3ccccc23)cc1,x,n,x,u
O=C(NCCC(c1ccccc1)c1ccccc1)c1ccc(Br)o1,14µM,x,n,x
Cc1ccc(OCC(=O)N2CCCCCC2)c(C)c1,n,n,n,n
O=[N+]([O-])C1=C(Nc2cccc3ccccc23)CS(=O)(=O)C1,20µM,x,n,x
COc1ccc(C2CC(c3cccs3)=Nc3ccccc3S2)cc1 (stereo unspecified),n,25µM,u,n
Cc1ccc(NC(=S)NCc2cccs2)cc1,28.2µM,x,n,x
CCNc1ccccc(C(=O)/C=C/c2ccc3c(c2)OCO3)c1=O,18µM,x,u,x
Oc1ccc(Cl)cc1-c1cc(-c2cccc(Br)c2)n[nH]1,3.16µM,x,n,x
CCOC(=O)Cc1csc(-n2sc3ccccc3c2=O)n1,1.4µM,u,4.5µM,u
Cc1cccc(NC(=O)c2ccc(C(=O)Nc3cccc(C)c3C)cc2)c1C,x,n,x,n
CCc1ccc(NC(=O)C2CCCN(S(=O)(=O)c3cccc4nsnc34)C2)cc1 (stereo unspecified),x,n,x,n
COc1cccc(NC(=O)CSc2nnc(-c3ccc(C)cc3)o2)c1,n,n,n,u
C[C@@H](C(=O)NCc1ccccc1)[C@@H]1C[C@@]1(C)[C@@H](NC(=O)OCc1ccccc1)c1ccccc1,n,n,n,n
O=C(CN1C(=O)C2C3c4ccccc4C(c4ccccc43)C2C1=O)Nc1ccccc1C(=O)O (stereo unspecified),n,x,n,x
Clc1ccccc1OCc1nc(-c2ccccn2)no1,n,u,n,u
Clc1ccc(-c2cn3cc(Cc4ccccc4)sc3n2)cc1,x,u,x,6.3µM
CC(=O)Nc1nonc1NC(C)=O,n,n,n,n
CC(C)c1nnc(SCC(=O)NCCC2=CCCCC2)n1N,16µM,x,n,x
COc1ccccc1CN1CCC(CNS(=O)(=O)c2cc(-c3onc(C)c3C)ccc2OC)CC1,x,n,x,n
Cc1nn(CC(=O)Nc2ccc(C(=O)N3CCCC3)cc2)c(=O)c2ccccc12,14µM,n,n,n
O=[N+]([O-])c1cc(S(=O)(=O)C(F)(F)F)ccc1Sc1nc2ccccc2s1,25µM,x,n,x
SMILES,HPGD inh,p53ts 32C kill,ALOX12 inhib,p53ts 39C tox
O=c1/c(=C\c2cccnc2)sc2nc3ccccc3n12,n,n,n,n
c1ccc(Cn2nnc3c(N4CCCC4)ncnc32)cc1,n,n,n,n
NC(=O)/C(=N\OC(=O)c1ccco1)c1nc(-c2ccc(Br)cc2)cs1,13µM,x,n,x
Cc1ccc(-n2c(SCc3cccc(F)c3)nc3[nH]ncc3c2=O)cc1C,x,n,x,n
O=C(CC1(O)C(=O)N(Cc2ccccc2)c2ccc(Br)cc21)c1ccccc1 (stereo unspecified),x,u,x,16µM
Oc1ccc2c(c1)OCC1(O)Cc3cc(O)c(O)cc3C21 (stereo unspecified),u,n,n,n
Clc1ccc(-c2nc(-c3ccccn3)no2)cc1Cl,n,5µM,n,7.9µM
Cc1ccccc1C(=O)Nc1cccc(-c2cn3cccnc3n2)c1,x,n,x,n
O=C(CSCn1nnc2c(=O)[nH]c(Cc3ccc(F)cc3)nc21)Nc1cccc(C(F)(F)F)c1,x,n,x,n
O=[N+]([O-])c1ccc(Cl)c(CNc2ncnc3c2ncn3[C@@H]2CCCCO2)c1,3.5µM,n[9.22 µM],n[11.4 µM],n[9.22 µM]
O=C(Nc1ccc(N2CCOCC2)cc1)c1cnsn1,n,3.98µM,n,5.01µM
COCCN=C1Sc2nc3c(C)cccc3cc2CN1Cc1ccco1,22.4µM,x,n,x
O=C(O/N=C1/CCSc2ccccc21)c1ccccc1,18µM,x,n,x
Cc1ccccc1NC(=O)CSC(N)=O,u,n,n,n
O=C(Nc1ccc(-c2nc3ccccc3o2)cc1)C1CCCO1 (stereo unspecified),u,16µM,n,10µM
Cc1cc2c(c(=O)o1)C(C1C=CCCC1)C(C#N)=C(N)O2 (stereo unspecified),28µM,x,n,x
Cc1ccccc1NC(=O)c1sc2nc(N3CCOCC3)c3c(c2c1N)CC(C)(C)OC3,x,n,x,n
CCOC(=O)c1c(NC(=O)c2ccoc2C)sc(C(=O)N(C)C)c1C,u,x,n,x
CC1(C)CC(=O)C2=C(C1)OC(N)=C(C#N)C2C#Cc1ccccc1 (stereo unspecified),13µM,n,n,n
Cc1cc(=O)oc2c1ccc1oc(/C(=N/O)c3ccccc3)c(C)c12,13µM,n,n,n
